# Assay outcomes deposited in PubChem BioAssay by National Center for Advancing Translational Sciences (NCATS).
# Shown is part of a subset that was picked to be rich in hits.
# KDM5B inhibitor: inhibitors of human KDM5B histone demethylase | 220,000 compounds, 2.6% hits | KDM5B demethylase, FDH-coupled NADH fluorescence (FDH is formaldehyde dehydrogenase) | Potency, µM (top dose mostly 57.7 µM), actives largely listed as inhibitors | AID 1347165; active = well fitted inhibition curve with a large enough effect; note: 0% is about no effect; nearly all actives have a fitted effect of over 70% in size
#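 Inhibition is measured as reduced NADH fluorescence generation from FDH coupling to formaldehyde release. Truncated KDM5BΔAP at 200 nM final acts on H3K4me3 peptide (12.5 µM in substrate mix) in pH 7.5 HEPES buffer with Tween-20, 30 min, room temperature.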
# Starred values were filed as active, the others as inactive; i = inactive. Potency is the fitted concentration of half-maximal effect.
SMILES,KDM5B inhibitor
CCOC(=O)CSc1nnc2n(CC)c(=O)c3c(n12)-c1ccccc1CC31CCCCC1,i
COCCNC(=O)c1cnc2c(c1)N(Cc1ccccc1)CCC2,35µM*
O=C(C1CCC1)N1CCCC(Cc2nc(C3CCOCC3)no2)C1 (centres undefined),35µM*
COc1cc(OC)c(C2CC(=O)Nc3c(-c4ccccc4)nsc32)cc1OC (centres undefined),i
COc1ccc(CCC(=O)N2CCCC(c3nc(C4CCOCC4)no3)C2)cc1 (centres undefined),i
COc1ccc(Cl)cc1C(=O)N1CCCC(c2[nH]ccc2C(N)=O)C1 (centres undefined),i
Cc1cc(-c2cnc3n[nH]c(-c4ccc5c(c4)OCO5)c3n2)ccn1,i
O=C(O)C1CCN(C(=O)c2cc(-c3ccccc3)nc3ccccc23)CC1,i
CC(=O)Nc1ccc2c(ccn2CCN2CCOCC2)c1,i
CCN1C(=O)CCC2(C(=O)NC3CCCC3)CCCC=C12 (centres undefined),i
COCCn1c(SCC(=O)Nc2cc(Cl)ccc2C)nc2ccsc2c1=O,i
Cc1ccc(NC(=O)c2ccc(N3CC4CC(C3)[C@H]3CCCC(=O)N3C4)nc2)c(C)c1 (some centres undefined),i
N#Cc1ccccc1NC(=O)C1(c2ccccc2)CCCC1,i
CNC(=O)NC(=O)CN(C)Cc1ccc(C(=O)NC2CC2)cc1,i
CCCc1ccc(C(NC(=O)c2nn(C)c(=O)c3ccccc23)c2cccs2)cc1 (centres undefined),i
COc1cc(CNc2nc(-c3c(C)noc3C)cc3cc(C)oc23)cc(OC)c1,32µM*
CCN(CC)C(=O)N1CCCCCCNC(=O)[C@@H]2C[C@@H](c3nc(-c4cccnc4)no3)C[C@@H]21,i
NC(=O)[C@@H]1CCCN1CC[C@H]1CN(C(=O)NC2CCCCC2)CC[C@H]1CC(=O)O,i
COc1ccc(-c2nc3cc(C)ccc3cc2CN2CCC(NC(C)=O)C2)cc1 (centres undefined),20µM*
Cn1c(=O)c2c(nc(N3CCCCC3)n2CC(=O)C23CC4CC(CC(C4)C2)C3)n(C)c1=O,i
COc1ccc(OCCN2CCN(C(=O)c3cc(C4CC4)nc4ccccc34)CC2)cc1,i
COc1ccc(CCC(=O)NC2CCc3nn(C)c(=O)n3CC2)cc1OC (centres undefined),i
CCn1c(CO)nnc1C1CC(NC(=O)c2scc3c2CCCC3)C1 (centres undefined),i
Cn1cnnc1CC1CCN(C(=O)c2cccs2)CC1,i
COc1ccc(C(=O)NCc2cccc(OC)c2)cc1,i
SMILES,KDM5B inhibitor
Cc1ccsc1-c1[nH]nc2ncc(-c3ccc(F)cc3)nc12,i
CCOc1ccc(NC(=O)CN2C(=O)NC3(CCOCC3)C2=O)cc1,i
O=C1NCc2ccccc2CC12CCCN2Cc1ccc(O)cc1 (centres undefined),i
COc1cccc(N2CC(C(=O)NCC3CC3)NC2=O)c1 (centres undefined),i
Fc1ccc(N/N=C/c2c(F)cccc2F)c(F)c1,i
CCCOc1cccc(-c2cc(C(=O)NCCCN3CCOCC3)c3ccccc3n2)c1,i
CC(=O)N1CCC(c2nnc3n2CCNC3)CC1,112µM*
O=C(C1CCCC1)N1Cc2ccccc2NC(=O)C12CCNCC2,i
O=C(CSc1ncnc2ccccc12)Nc1ccccc1OC(F)F,i
COc1cc(NC(=O)C2CCCN2C(=O)C23CC4CC(CC(C4)C2)C3)cc(OC)c1OC (centres undefined),i
CNc1c(NC(=O)c2ccc(Cl)cc2)c(=O)oc2ccccc12,i
O=C(c1cccnc1)N1CCCC2(C1)C(=NC1CCCC1)NC(=O)N2c1cc(F)cc(F)c1 (centres undefined),i
Cc1noc(C)c1CC(=O)N1CCCn2cc(-c3ccccc3F)nc21,i
CC(C)N1C(=O)C2(CCCC2)C1C(=O)N1CCc2ccccc21 (centres undefined),i
CC(=O)N1CC(CO)C2(CCN(C(=O)c3nccc4ccccc34)CC2)C1 (centres undefined),i
O=C(c1ccccc1Cl)N1CCN(c2nc3ncccc3o2)CC1,20µM*
CCn1nccc1C(=O)NCCn1ccn2nc(-c3ccc(C)c(C)c3)cc2c1=O,35µM*
O=C(CSc1nc2c(c(=O)[nH]1)CCC2)Nc1oncc1-c1ccccc1,i
CCCN(Cc1ccccc1)C(=O)CCc1cccs1,i
O=C(NC1CCCCC1)C1CCc2sc(C(=O)N3CCCC3)cc2C1 (centres undefined),i
CC(NC(=O)c1cccc(C(F)(F)F)c1)C1CC2CCC1C2 (centres undefined),i
C#CCNC(=O)c1nc(C(C)(C)C)c2ccccn12,112µM*
C[C@H](NC(=O)c1ccccc1)C(=O)N1CCN(c2ccccc2)CC1,i
COc1ccccc1CC(=O)Nc1cccn2nc(C(C)C)nc12,i
Cc1noc(C)c1COc1ccc(C(=O)Nc2ccccc2)cc1,i
Cc1ccc(CS(=O)Cc2ccc(F)cc2)cc1 (centres undefined),i
